Records with an inconclusive call do not appear. Active and inactive are the calls of the source. The calls were made as follows, unless noted: active = hit-call score of the fitted dose curve at least 0.9, where 1 is the maximum; inactive = score below 0.9.
Key:
[1] = ATG_TAL_CIS: Attagene CIS-FACTORIAL HepG2 Assay for human TAL Basal Promoter (AID 2282966); conditions: HepG2 Attagene cis-factorial TAL promoter reporter; actives raise or lower the signal;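 also: background control endpoint measuring basal TAL promoter reporter mRNA not a specific factor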
How it was run: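 Readout: reporter mRNA, fluorescence by CE. System: HepG2, transient multi-reporter transfection, endogenous TF activity. Exposure: 24 h. Analysis: bidirectional, DMSO-normalized; background control.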

[2] = ATG_TGFb_CIS: Attagene CIS-FACTORIAL HepG2 Assay for human Transforming Growth Factor (TGF) (AID 2282967); conditions: HepG2 Attagene CIS TGFb reporter, mRNA transcription; actives raise or lower the signal
How it was run: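 Readout: fluorescently labeled reporter cDNA fragments resolved by capillary electrophoresis after RT-PCR. Transfected HepG2 cells dosed for 24 h; endogenous TF activity at TGFB1-linked cis element; gain or loss fitted relative to DMSO.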

[3] = target: X-box-binding protein 1 (Homo sapiens) (UniProt P17861); assay: ATG_Xbp1_CIS: Attagene CIS-FACTORIAL HepG2 Assay for human X-box Binding Protein 1 (XBP1) (AID 2282972); conditions: HepG2 XBP1 cis-element reporter, Attagene multiplex; actives raise or lower the signal
X-box-binding protein 1 (Homo sapiens), sequence (P17861 whole entry, looked up): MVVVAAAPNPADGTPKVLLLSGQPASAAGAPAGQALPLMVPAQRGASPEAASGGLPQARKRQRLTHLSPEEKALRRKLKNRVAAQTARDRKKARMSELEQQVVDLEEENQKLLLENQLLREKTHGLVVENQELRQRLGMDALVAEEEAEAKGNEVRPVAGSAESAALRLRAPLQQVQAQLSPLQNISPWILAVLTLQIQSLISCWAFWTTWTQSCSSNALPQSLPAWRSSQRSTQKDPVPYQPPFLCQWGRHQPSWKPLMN
How it was run: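 HepG2, transient MRTU transfection (cis-promoter driven), 24 h compound exposure. Total RNA → oligo(dT) RT → PCR → 6-FAM labeling → HpaI cut → CE. Bidirectional fit vs DMSO.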

[4] = ATG_M_19_TRANS: Attagene TRANS-FACTORIAL HepG2 Assay for M19 Transcription Factor (Internal Marker) (AID 2282974; active = hit-call score of the fitted dose curve at least 0.9, where 1 is the maximum); conditions: HepG2 Attagene TRANS-FACTORIAL M19 internal marker reporter
How it was run: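 Fluorescence of 6-FAM-labelled reporter cDNA fragments, separated by capillary electrophoresis, served as the readout. These derived from HepG2 cells carrying transfected GAL4-UAS reporter units after 24 h dosing, with DMSO as negative control.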

[5] = ATG_GAL4_TRANS: Attagene TRANS-FACTORIAL HepG2 Assay for GAL4 (Internal Marker) (AID 2282976; active = hit-call score of the fitted dose curve at least 0.9, where 1 is the maximum); conditions: HepG2 Attagene TRANS GAL4 internal marker reporter
How it was run: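 Fluorescence from capillary electrophoresis of labelled RT-PCR products quantifies reporter mRNA induction after 24 h dosing of HepG2 cells carrying transfected GAL4-UAS reporter transcription units. Vehicle DMSO serves as baseline.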

[6] = target: Glucocorticoid receptor (Homo sapiens) (UniProt P04150); assay: ATG_GR_TRANS: Attagene TRANS-FACTORIAL HepG2 Assay for human Glucocorticoid Receptor (GR) (AID 2282978; active = hit-call score of the fitted dose curve at least 0.9, where 1 is the maximum;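 also: activators score as hits since higher reporter transcript over DMSO is fitted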); conditions: HepG2 Attagene TRANS GR reporter, mRNA transcription
Glucocorticoid receptor (Homo sapiens), sequence (P04150 whole entry, looked up, the tested form may be a part): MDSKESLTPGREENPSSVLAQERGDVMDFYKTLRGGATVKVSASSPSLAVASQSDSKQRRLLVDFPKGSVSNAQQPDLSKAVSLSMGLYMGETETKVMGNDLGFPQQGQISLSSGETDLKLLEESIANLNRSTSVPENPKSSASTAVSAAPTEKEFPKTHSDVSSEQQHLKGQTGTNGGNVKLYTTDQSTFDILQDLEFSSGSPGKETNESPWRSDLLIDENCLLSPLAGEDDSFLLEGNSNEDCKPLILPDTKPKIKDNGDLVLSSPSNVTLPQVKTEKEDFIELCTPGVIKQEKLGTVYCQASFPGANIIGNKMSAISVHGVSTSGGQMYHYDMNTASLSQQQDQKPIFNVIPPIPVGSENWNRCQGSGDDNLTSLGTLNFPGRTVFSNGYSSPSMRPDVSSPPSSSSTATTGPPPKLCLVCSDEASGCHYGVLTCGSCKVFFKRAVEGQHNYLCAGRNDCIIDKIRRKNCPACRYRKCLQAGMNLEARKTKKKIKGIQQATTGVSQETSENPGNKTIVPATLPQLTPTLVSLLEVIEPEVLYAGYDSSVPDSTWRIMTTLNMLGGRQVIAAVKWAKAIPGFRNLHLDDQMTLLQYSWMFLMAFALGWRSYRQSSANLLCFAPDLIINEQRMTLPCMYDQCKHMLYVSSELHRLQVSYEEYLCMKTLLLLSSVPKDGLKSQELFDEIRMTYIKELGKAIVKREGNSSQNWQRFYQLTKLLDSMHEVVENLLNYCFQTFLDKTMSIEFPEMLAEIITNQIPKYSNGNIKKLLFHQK
How it was run: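 Fluorescent capillary-electrophoresis quantitation of reporter mRNA is the readout, taken 24 h after dosing human HepG2 cells carrying transiently transfected GAL4-UAS reporter units activated by chimeric NR-GAL4 fusions; activity scored as induction over DMSO.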

[7] = ATG_M_32_TRANS: Attagene TRANS-FACTORIAL HepG2 Assay for M32 Transcription Factor (Internal Marker) (AID 2282984; active = hit-call score of the fitted dose curve at least 0.9, where 1 is the maximum); conditions: HepG2 Attagene TRANS M32 internal marker reporter
How it was run: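 HepG2 cells transiently transfected with GAL4-UAS reporter units, dosed for 24 hours. Reporter mRNA quantified by RT-PCR, 6-FAM labelling, HpaI digestion and capillary electrophoresis; internal-marker signal fitted upward relative to DMSO.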

[8] = target: Transcriptional activator Myb (Homo sapiens) (UniProt P10242); assay: ATG_Myb_CIS: Attagene CIS-FACTORIAL HepG2 Assay for human Myeloblastosis (Myb) Proto-Oncogene Transcription Factor (AID 2282986); conditions: HepG2 Attagene CIS-FACTORIAL Myb reporter transcription; actives raise or lower the signal
Transcriptional activator Myb (Homo sapiens), sequence (P10242 whole entry, looked up): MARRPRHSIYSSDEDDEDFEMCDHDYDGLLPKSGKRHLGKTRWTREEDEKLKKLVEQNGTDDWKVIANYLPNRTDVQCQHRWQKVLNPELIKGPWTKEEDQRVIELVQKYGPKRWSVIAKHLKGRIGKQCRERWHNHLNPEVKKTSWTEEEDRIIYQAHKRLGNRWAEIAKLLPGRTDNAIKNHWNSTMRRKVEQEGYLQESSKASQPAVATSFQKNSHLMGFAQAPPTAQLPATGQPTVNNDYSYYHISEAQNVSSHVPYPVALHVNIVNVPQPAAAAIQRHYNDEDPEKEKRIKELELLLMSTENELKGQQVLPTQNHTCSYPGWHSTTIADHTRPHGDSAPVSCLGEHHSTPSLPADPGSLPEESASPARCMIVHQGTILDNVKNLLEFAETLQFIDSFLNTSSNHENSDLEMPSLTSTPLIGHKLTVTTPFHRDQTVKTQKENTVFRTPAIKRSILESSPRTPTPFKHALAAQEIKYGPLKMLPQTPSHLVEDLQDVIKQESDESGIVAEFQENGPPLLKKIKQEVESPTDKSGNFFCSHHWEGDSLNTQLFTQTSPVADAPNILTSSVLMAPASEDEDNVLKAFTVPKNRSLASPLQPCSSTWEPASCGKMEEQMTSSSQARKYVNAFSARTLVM
How it was run: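 Reporter transcript levels, quantified by fluorescent RT-PCR and capillary electrophoresis, serve as the read-out. Transfected HepG2 cells carrying cis-promoter reporter units are dosed for 24 hours, and curves are fitted bidirectionally against DMSO controls.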

[9] = target: Nuclear respiratory factor 1 (Homo sapiens) (UniProt Q16656); assay: ATG_NRF1_CIS: Attagene CIS-FACTORIAL HepG2 Assay for human Nuclear Respiratory Factor 1 (NRF1) Orphan Gene (AID 2282987); conditions: HepG2 NRF1 cis-element reporter, Attagene multiplex; actives raise or lower the signal
Nuclear respiratory factor 1 (Homo sapiens), sequence (Q16656 whole entry, looked up): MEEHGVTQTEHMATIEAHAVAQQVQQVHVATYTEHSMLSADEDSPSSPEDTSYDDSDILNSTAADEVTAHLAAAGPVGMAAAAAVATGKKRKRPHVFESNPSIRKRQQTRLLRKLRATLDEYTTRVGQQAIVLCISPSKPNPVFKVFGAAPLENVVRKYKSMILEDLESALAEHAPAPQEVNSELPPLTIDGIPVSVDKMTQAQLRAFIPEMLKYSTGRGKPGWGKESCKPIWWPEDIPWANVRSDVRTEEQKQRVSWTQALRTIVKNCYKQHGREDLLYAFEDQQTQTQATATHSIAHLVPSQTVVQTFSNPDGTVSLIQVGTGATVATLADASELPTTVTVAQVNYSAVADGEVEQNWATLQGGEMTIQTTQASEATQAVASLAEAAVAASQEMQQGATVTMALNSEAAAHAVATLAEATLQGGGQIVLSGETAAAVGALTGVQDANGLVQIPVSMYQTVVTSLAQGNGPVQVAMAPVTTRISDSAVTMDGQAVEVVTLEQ
How it was run: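 Multiplexed cis-reporter assay, HepG2 cells, 24 h treatment. Total RNA → oligo(dT) RT → PCR with reporter-specific primers → 6-FAM primer extension → HpaI cut → CE. Bidirectional fit vs DMSO.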

[10] = ATG_VDRE_CIS: Attagene CIS-FACTORIAL HepG2 Assay for human Vitamin D Receptor Element (VDRE) (AID 2282968); conditions: HepG2 VDRE cis-reporter transcription, actives raise or lower the signal
How it was run: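 Transiently transfected HepG2 cells carrying cis-regulated reporter transcription units were exposed for 24 h. Reporter mRNA was measured by RT-PCR with fluorescent labelling and capillary electrophoresis, and fitted in both directions against DMSO.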

[11] = target: Oxysterols receptor LXR-alpha (Homo sapiens) (UniProt Q13133); assay: ATG_LXRa_TRANS: Attagene TRANS-FACTORIAL HepG2 Assay for human Liver X Receptor alpha (LXRa) (AID 2282980; active = hit-call score of the fitted dose curve at least 0.9, where 1 is the maximum); conditions: HepG2 Attagene TRANS reporter, LXRa transactivation
Oxysterols receptor LXR-alpha (Homo sapiens), sequence (Q13133 whole entry, looked up): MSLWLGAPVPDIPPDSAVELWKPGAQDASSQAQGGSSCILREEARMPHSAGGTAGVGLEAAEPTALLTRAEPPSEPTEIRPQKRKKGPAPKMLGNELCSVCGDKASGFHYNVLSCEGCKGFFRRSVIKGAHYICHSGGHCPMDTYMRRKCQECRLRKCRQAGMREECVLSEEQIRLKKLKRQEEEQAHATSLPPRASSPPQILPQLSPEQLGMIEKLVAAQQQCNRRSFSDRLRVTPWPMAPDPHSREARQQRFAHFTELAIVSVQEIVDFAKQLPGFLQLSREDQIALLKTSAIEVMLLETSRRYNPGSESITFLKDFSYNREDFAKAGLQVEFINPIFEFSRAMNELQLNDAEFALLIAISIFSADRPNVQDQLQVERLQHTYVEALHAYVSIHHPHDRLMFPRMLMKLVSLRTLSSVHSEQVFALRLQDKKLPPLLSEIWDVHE
How it was run: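 Transient HepG2 transfectants, 24 h dosing, RT-PCR/CE mRNA reporter quantitation; gain-of-signal vs DMSO.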

[12] = target: Hepatocyte nuclear factor 4-alpha (Homo sapiens) (UniProt P41235); assay: ATG_HNF4a_TRANS: Attagene TRANS-FACTORIAL HepG2 Assay for human Hepatocyte Nuclear Factor 4 alpha (HNF4a) (AID 2282982; active = hit-call score of the fitted dose curve at least 0.9, where 1 is the maximum); conditions: HepG2 HNF4a transactivation reporter, mRNA readout
Hepatocyte nuclear factor 4-alpha (Homo sapiens), sequence (P41235 whole entry, looked up, the tested form may be a part): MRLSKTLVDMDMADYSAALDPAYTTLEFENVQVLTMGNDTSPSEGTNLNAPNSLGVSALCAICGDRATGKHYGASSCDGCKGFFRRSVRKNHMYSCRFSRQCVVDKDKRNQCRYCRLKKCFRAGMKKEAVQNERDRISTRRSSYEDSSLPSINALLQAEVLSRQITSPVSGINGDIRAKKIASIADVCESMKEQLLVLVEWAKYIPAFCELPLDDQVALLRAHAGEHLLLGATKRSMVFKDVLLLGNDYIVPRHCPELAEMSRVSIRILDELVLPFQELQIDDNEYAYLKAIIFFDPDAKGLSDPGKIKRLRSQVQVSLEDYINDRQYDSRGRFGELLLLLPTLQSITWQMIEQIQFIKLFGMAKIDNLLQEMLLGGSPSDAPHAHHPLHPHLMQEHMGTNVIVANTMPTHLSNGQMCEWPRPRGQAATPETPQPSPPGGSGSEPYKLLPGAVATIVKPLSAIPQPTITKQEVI
How it was run: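 HepG2 cells transiently transfected with HNF4a-Gal4 chimera and GAL4-UAS reporter units, dosed for 24 h. Reporter mRNA measured by RT-PCR, fluorescent primer extension and capillary electrophoresis; gain-of-signal fitted relative to DMSO.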

[13] = ATG_M_06_TRANS: Attagene TRANS-FACTORIAL HepG2 Assay for M06 Transcription Factor (Internal Marker) (AID 2282983; active = hit-call score of the fitted dose curve at least 0.9, where 1 is the maximum); conditions: HepG2 Attagene TRANS M06 internal marker reporter
How it was run: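 Measured by capillary electrophoresis of fluorescently labelled RT-PCR products, this endpoint reflects reporter mRNA in HepG2 cells harbouring exogenous NR-GAL4 reporter constructs after 24 h exposure, with DMSO as baseline.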

[14] = target: Nuclear receptor subfamily 4 group A member 2 (Homo sapiens) (UniProt P43354); assay: ATG_NURR1_TRANS: Attagene TRANS-FACTORIAL HepG2 Assay for human Nuclear Receptor Related Protein 1 (NURR1) (AID 2282985; active = hit-call score of the fitted dose curve at least 0.9, where 1 is the maximum); conditions: HepG2 Attagene TRANS reporter, mRNA readout
Nuclear receptor subfamily 4 group A member 2 (Homo sapiens), sequence (P43354 whole entry, looked up, the tested form may be a part): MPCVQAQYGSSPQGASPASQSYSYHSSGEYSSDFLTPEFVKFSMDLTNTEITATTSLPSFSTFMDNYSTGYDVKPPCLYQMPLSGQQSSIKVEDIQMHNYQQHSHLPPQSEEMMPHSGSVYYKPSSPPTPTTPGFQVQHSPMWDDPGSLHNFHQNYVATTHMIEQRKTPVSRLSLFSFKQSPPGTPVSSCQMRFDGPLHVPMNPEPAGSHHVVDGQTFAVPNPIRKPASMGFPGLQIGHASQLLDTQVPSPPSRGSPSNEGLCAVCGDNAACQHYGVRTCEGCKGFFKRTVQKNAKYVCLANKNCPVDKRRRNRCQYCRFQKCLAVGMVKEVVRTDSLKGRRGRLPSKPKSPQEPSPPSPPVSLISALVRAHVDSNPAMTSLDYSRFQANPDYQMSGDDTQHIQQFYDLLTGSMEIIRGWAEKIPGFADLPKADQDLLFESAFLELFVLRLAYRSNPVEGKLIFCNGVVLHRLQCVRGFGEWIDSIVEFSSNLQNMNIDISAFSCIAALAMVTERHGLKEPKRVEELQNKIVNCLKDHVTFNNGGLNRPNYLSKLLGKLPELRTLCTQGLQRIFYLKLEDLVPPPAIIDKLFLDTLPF
How it was run: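 HepG2 cells transiently transfected with NURR1-Gal4 chimera and GAL4-UAS reporter units; after 24 hr compound exposure, reporter mRNA quantified by RT-PCR and capillary electrophoresis; gain of signal fitted against DMSO.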

[15] = target: Estrogen receptor (Homo sapiens) (UniProt P03372); assay: ATG_ERa_TRANS: Attagene TRANS-FACTORIAL HepG2 Assay for human Estrogen Receptor alpha (ERa) (AID 2282970; active = hit-call score of the fitted dose curve at least 0.9, where 1 is the maximum); conditions: HepG2 Attagene TRANS ERa GAL4 reporter, mRNA
Estrogen receptor (Homo sapiens), sequence (P03372 whole entry, looked up, the tested form may be a part): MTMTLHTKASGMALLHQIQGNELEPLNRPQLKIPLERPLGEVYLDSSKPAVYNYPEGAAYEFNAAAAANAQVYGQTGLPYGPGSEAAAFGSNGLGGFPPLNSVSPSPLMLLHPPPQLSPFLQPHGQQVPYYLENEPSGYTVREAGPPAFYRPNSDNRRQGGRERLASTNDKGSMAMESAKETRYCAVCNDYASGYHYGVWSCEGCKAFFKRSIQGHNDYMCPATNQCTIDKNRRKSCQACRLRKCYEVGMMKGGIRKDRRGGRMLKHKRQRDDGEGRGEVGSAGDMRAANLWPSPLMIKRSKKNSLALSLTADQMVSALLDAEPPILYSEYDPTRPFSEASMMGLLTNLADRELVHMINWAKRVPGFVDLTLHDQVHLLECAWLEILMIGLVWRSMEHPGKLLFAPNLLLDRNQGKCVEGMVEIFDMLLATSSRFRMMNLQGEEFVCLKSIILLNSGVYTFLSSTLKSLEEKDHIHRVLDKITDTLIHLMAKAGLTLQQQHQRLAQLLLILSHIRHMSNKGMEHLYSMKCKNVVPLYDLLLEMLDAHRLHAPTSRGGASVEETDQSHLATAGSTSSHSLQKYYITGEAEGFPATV
How it was run: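 Transactivation via ERa-Gal4 chimera in HepG2; 24 hour incubation; reporter mRNA detected by fluorescence RT-PCR and capillary electrophoresis.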

[16] = target: Androgen receptor (Homo sapiens) (UniProt P10275); assay: ATG_AR_TRANS: Attagene TRANS-FACTORIAL HepG2 Assay for human Androgen Receptor (AR) (AID 2282973; active = hit-call score of the fitted dose curve at least 0.9, where 1 is the maximum); conditions: HepG2 Attagene TRANS-FACTORIAL AR reporter transcription
How it was run: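 Transfected HepG2, 24 h treatment, chimeric NR-Gal4 driving GAL4-UAS reporters. mRNA induction by RT-PCR/capillary electrophoresis fluorescence; DMSO as negative control and baseline.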

[17] = target: Bile acid receptor (Homo sapiens) (UniProt Q96RI1); assay: ATG_FXR_TRANS: Attagene TRANS-FACTORIAL HepG2 Assay for Farnesoid X Receptor (FXR) (AID 2282979; active = hit-call score of the fitted dose curve at least 0.9, where 1 is the maximum;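 also: hits raise reporter mRNA above DMSO so AC50 marks FXR activation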); conditions: HepG2 Attagene TRANS FXR-GAL4 reporter transcription
Bile acid receptor (Homo sapiens), sequence (Q96RI1 whole entry, looked up, the tested form may be a part): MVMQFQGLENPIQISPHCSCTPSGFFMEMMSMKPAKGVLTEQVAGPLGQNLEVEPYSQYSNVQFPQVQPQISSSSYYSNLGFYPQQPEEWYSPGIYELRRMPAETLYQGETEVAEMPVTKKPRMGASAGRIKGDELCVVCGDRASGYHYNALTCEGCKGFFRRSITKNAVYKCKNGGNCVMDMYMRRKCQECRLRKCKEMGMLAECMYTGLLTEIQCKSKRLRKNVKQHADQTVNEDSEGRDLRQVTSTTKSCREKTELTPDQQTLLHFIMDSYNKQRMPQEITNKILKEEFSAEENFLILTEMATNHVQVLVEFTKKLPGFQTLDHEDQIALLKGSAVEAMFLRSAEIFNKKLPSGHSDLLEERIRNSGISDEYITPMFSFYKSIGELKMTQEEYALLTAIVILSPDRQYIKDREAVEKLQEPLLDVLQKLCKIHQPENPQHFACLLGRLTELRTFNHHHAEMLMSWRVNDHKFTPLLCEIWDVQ
How it was run: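 Chimeric FXR-GAL4 activity in transiently transfected human HepG2 liver cells is scored as induction of reporter mRNA after 24 h of dosing. Detection uses RT-PCR with fluorescent labelling and capillary electrophoresis, with DMSO serving as baseline.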

[18] = target: Nuclear receptor subfamily 1 group I member 3 (Homo sapiens) (UniProt Q14994); assay: ATG_CAR_TRANS: Attagene TRANS-FACTORIAL HepG2 Assay for human Constitutive Androstane Receptor (CAR) (AID 2282969; active = hit-call score of the fitted dose curve at least 0.9, where 1 is the maximum;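 also: activators raise reporter mRNA above DMSO so AC50 marks induction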); conditions: HepG2 Attagene TRANS-FACTORIAL CAR reporter
How it was run: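 HepG2 cells transiently transfected with GAL4-UAS reporter units; TRANS format reads activity of exogenous chimeric NR-Gal4 protein. After 24 h dosing, reporter mRNA quantified by RT-PCR, 6-FAM labelling and capillary electrophoresis; gain of signal fitted against DMSO.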

[19] = target: Steroid hormone receptor ERR1 (Homo sapiens) (UniProt P11474); assay: ATG_ERRa_TRANS: Attagene TRANS-FACTORIAL HepG2 Assay for human Estrogen-Related Receptor alpha (ERRa) (AID 2282971; active = hit-call score of the fitted dose curve at least 0.9, where 1 is the maximum); conditions: HepG2 Attagene TRANS reporter, ERRa transactivation
How it was run: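 HepG2 cells were transiently transfected with multiple GAL4-UAS reporter units, then dosed with compound for 24 h. Total RNA was reverse-transcribed, reporter cDNA PCR-amplified and fluorescently labelled, and fragments resolved by capillary electrophoresis; induction was compared with DMSO.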

[20] = target: Estrogen-related receptor gamma (Homo sapiens) (UniProt P62508); assay: ATG_ERRg_TRANS: Attagene TRANS-FACTORIAL HepG2 Assay for human Estrogen-Related Receptor gamma (ERRg) (AID 2282977; active = hit-call score of the fitted dose curve at least 0.9, where 1 is the maximum;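 also: hits increase reporter signal over DMSO so potencies reflect activators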); conditions: HepG2 Attagene TRANS reporter, ERRg transactivation
How it was run: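 Transfect HepG2 with multiple GAL4-UAS reporter transcription units; dose chemicals 24 h; isolate RNA, reverse-transcribe with oligo(dT), PCR-amplify, label with 6-FAM, digest with HpaI; size fragments by capillary electrophoresis. DMSO serves as negative control.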

Measured: AC50

Cn1cc(-c2ccccc2)c(=O)c(-c2cccc(C(F)(F)F)c2)c1
inactive: [1] | [2] | [3] | [4] | [5] | [6] | [7] | [8]
active: [9] 100 µM

O=C(O)C1C2CCC(O2)C1C(=O)O (centres undefined)
inactive: [1] | [2] | [11] | [12] | [13] | [14] | [8] | [9]
active: [10] 100 µM | [3] 100 µM

O=C(Nc1ccccc1)c1ccccc1I
inactive: [1] | [2] | [15] | [3] | [16] | [4] | [6] | [13] | [7] | [8] | [9]

O=Cc1ccco1
inactive: [1] | [2] | [10] | [3] | [4] | [11] | [12] | [14] | [8] | [9]

CC(C)COC(=O)c1ccccc1C(=O)OCC(C)C
active: [3] 65.8 µM
not listed: [5] | [10] | [11] | [12] | [16] | [18] | [19] | [20]
inactive: all other assays above

CN(C)C(=O)Nc1ccc(Cl)cc1
inactive: [1] | [2] | [10] | [3] | [5] | [17] | [13] | [7] | [8] | [9]

CCCCOC(=O)c1ccccc1C(=O)OCc1ccccc1
not listed: [10] | [14] | [15] | [16] | [17] | [19] | [20]
inactive: all other assays above

ClC1=C(Cl)C2(Cl)C3C(Cl)C=CC3C1(Cl)C2(Cl)Cl (centres undefined)
inactive: [1] | [2] | [15] | [3] | [6] | [13] | [7] | [8] | [9]

COP(=S)(OC)SCN1C(=O)c2ccccc2C1=O
inactive: [1] | [2] | [3] | [4] | [6] | [17] | [14] | [8] | [9]

CCCCCCCCCCCCCN1CC(C)OC(C)C1 (centres undefined)
inactive: [1] | [2] | [15] | [3] | [6] | [11] | [13] | [14] | [8] | [9]

Nc1ccc(Oc2ccc(N)cc2)cc1
not listed: [4] | [5] | [10] | [12] | [15] | [16] | [17]
inactive: all other assays above

Cc1ccc(N=C=O)cc1N=C=O
inactive: [1] | [2] | [10] | [3] | [20] | [13] | [8] | [9]

— PubChem BioAssay (EPA / NIEHS)
